# Inconclusive results are not listed. The source made the active and inactive calls. Rule for the calls, unless noted: active = hit-call score of the fitted dose curve at least 0.9, where 1 is the maximum; inactive = score below 0.9.
# Tests used:
# [1] = ATG_NFI_CIS: Attagene CIS-FACTORIAL HepG2 Assay for human Nuclear Factor I (NFI) (AID 2282989); settings: HepG2 cis-regulatory reporter, NFI response element transcription; actives raise or lower the signal
# Summary of the method: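 Multiplexed cis-reporter system in human HepG2 cells reports native TF activity as reporter mRNA induction 24 h post-dose. Fragments labelled with 6-FAM, HpaI-digested and resolved by capillary electrophoresis; activity fitted both directions versus DMSO.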
# [2] = molecular target: Myc proto-oncogene protein (Homo sapiens) (UniProt P01106); assay: ATG_Myc_CIS: Attagene CIS-FACTORIAL HepG2 Assay for human Myelocytomatosis (Myc) Proto-Oncogene Transcription Factor (AID 2282990); settings: HepG2, Attagene cis-reporter transcription factor activity; actives raise or lower the signal
# Sequence of Myc proto-oncogene protein (Homo sapiens) (P01106 whole entry, looked up, the tested form may be a part): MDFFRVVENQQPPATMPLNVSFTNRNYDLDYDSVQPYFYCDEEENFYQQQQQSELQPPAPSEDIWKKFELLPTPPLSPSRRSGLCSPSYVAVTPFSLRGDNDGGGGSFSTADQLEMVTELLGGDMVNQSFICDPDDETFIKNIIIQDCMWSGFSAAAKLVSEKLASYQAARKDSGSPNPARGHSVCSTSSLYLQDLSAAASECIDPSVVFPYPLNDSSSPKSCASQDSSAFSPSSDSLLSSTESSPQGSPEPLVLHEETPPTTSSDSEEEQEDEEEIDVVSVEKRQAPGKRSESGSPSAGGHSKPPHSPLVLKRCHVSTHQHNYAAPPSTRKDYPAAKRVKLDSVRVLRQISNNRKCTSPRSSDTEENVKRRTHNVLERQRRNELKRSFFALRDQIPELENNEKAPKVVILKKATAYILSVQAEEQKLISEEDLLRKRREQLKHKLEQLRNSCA
# Summary of the method: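 After 24 h chemical treatment of HepG2 cells carrying multiplexed cis-regulated reporter constructs, reporter transcripts quantified by RT-PCR and capillary electrophoresis of fluorescent fragments. Gain or loss fitted against DMSO baseline.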
# [3] = ATG_NF_kB_CIS: Attagene CIS-FACTORIAL HepG2 Assay for human Nuclear Factor Kappa B (NF-kB) (AID 2282991); settings: HepG2 Attagene cis-factorial NF-kB reporter mRNA; actives raise or lower the signal
# Summary of the method: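 HepG2, transient multi-reporter transfection, cis promoter elements (endogenous TFs). 24 h exposure. Total RNA → RT → PCR → 6-FAM label → HpaI → CE. Gain/loss vs DMSO.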
# [4] = ATG_NRF2_ARE_CIS: Attagene CIS-FACTORIAL HepG2 Assay for human Nuclear Factor Erythroid 2 Related Factor 2 (NFR2) response to Antioxidant Response Elements (ARE) (AID 2282992); settings: HepG2 Attagene ARE/NRF2 reporter, transcription factor activity; actives raise or lower the signal;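 for AC50: reporter mRNA level measured by RT-PCR and capillary electrophoresis fluorescence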
# Summary of the method: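 Endogenous transcription factor activity in human liver HepG2 cells is tracked via a cis-element-driven reporter within a multiplexed set. mRNA induction is read by RT-PCR and capillary electrophoresis after 24 h, with DMSO as baseline.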
# [5] = ATG_Oct_MLP_CIS: Attagene CIS-FACTORIAL HepG2 Assay for human Octamer-Binding Transcription Factor (Oct) (AID 2282993); settings: HepG2 Attagene cis-factorial Oct reporter, mRNA; actives raise or lower the signal
# Summary of the method: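 After 24 h compound exposure, transfected HepG2 cells were lysed for total RNA; reporter-specific cDNA was PCR-amplified, fluorescently labelled and sized by capillary electrophoresis. Bidirectional curve fitting used DMSO as baseline.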
# [6] = molecular target: Cellular tumor antigen p53 (Homo sapiens) (UniProt P04637); assay: ATG_p53_CIS: Attagene CIS-FACTORIAL HepG2 Assay for human p53 Transcription Factor (AID 2282994); settings: HepG2 p53 cis-element reporter, Attagene mRNA; actives raise or lower the signal
# Sequence of Cellular tumor antigen p53 (Homo sapiens) (P04637 whole entry, looked up, the tested form may be a part): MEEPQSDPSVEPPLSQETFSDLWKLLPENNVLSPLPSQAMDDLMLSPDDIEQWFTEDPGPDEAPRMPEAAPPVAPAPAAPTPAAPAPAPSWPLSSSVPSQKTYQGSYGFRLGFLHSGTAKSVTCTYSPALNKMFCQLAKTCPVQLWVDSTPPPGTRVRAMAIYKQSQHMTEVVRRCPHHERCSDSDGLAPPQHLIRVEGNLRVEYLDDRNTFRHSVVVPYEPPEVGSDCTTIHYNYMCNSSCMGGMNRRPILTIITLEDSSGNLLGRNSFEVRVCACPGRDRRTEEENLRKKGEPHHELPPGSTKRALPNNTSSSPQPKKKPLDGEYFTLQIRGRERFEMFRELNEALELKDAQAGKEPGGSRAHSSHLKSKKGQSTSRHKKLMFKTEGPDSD
# Summary of the method: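 Steps: transfect HepG2 with multiplexed cis reporter constructs; dose chemicals 24 h; extract RNA, reverse-transcribe, PCR-amplify reporter sequences; FAM-label, HpaI-digest, resolve fragments by CE. Activity fitted both directions relative to DMSO.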
# [7] = BSK_3C_TissueFactor: BioMAP Diversity Plus: 3C Assay for Tissue Factor Biomarker Activity (AID 2282997); settings: BioMAP 3C HUVEC, tissue factor biomarker readout; actives raise or lower the signal
# Summary of the method: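 Readout: Tissue Factor ELISA. Cells: human primary umbilical vein endothelium. Time: 24 h after dosing. Analysis: bidirectional fit, DMSO baseline.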
# [8] = BSK_3C_uPAR: BioMAP Diversity Plus: 3C Assay for Urokinase-type plasminogen activator receptor (uPAR) Biomarker Activity (AID 2282998); settings: BioMAP 3C HUVEC, uPAR biomarker ELISA; actives raise or lower the signal
# Summary of the method: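 Values derive from bidirectional curve fitting relative to DMSO, which served as baseline of activity. uPAR was measured by ELISA in human umbilical vein endothelial primary cultures 24 h after compound addition.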
# [9] = BSK_3C_VCAM1: BioMAP Diversity Plus: 3C Assay for Vascular cell adhesion molecule 1 (VCAM1) Biomarker Activity (AID 2282999); settings: BioMAP 3C HUVEC, VCAM1 ELISA, cytokine-stimulated; actives raise or lower the signal
# Summary of the method: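 Activity fitted in both directions relative to DMSO, with ELISA measurement of the surface marker on primary HUVEC (3C) at 24 h post-treatment; parallel SRB staining (0.1% SRB, TCA-fixed, 560 nm) flagged overt cytotoxicity.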
# [10] = BSK_4H_Eotaxin3: BioMAP Diversity Plus: 4H Assay for Eotaxin 3 Biomarker Activity (AID 2283000); settings: primary human endothelial cells (HUVEC); actives raise or lower the signal;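 note: CCL26 protein level quantified by ELISA in parallel with SRB cytotoxicity check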
# Summary of the method: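 HUVEC, 24 h post-dose, ELISA for Eotaxin-3/CCL26. Gain or loss of signal fitted bidirectionally vs DMSO baseline.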
# [11] = molecular target: human Peroxisome Proliferator-activated Receptor alpha (PPARa), PPARA (gene 5465) (UniProt Q07869); assay: ATG_PPARa_TRANS: Attagene TRANS-FACTORIAL HepG2 Assay for human Peroxisome Proliferator-activated Receptor alpha (PPARa) (AID 2283001; active = hit-call score of the fitted dose curve at least 0.9, where 1 is the maximum)
# Sequence of human Peroxisome Proliferator-activated Receptor alpha (PPARa), PPARA (gene 5465) (Q07869 whole entry, looked up, the tested form may be a part): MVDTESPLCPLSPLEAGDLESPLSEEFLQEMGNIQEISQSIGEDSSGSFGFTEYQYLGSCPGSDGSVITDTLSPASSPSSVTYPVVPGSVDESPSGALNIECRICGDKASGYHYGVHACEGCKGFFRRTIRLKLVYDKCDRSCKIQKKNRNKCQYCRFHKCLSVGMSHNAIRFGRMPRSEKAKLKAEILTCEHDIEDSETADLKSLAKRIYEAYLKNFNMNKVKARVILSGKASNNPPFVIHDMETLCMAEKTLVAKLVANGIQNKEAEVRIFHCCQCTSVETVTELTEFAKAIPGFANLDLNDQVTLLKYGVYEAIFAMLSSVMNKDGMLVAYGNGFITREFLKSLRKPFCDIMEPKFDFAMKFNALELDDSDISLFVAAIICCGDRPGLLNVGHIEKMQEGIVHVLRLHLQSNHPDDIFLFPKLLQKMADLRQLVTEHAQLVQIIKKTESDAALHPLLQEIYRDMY
# Summary of the method: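 Reporter transcripts quantified by RT-PCR plus capillary electrophoresis after 24 h treatment, fitted upward relative to DMSO. Cells: human HepG2 transiently carrying multiple GAL4-UAS reporter units driven by NR-Gal4 chimeras.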
# [12] = molecular target: human Peroxisome Proliferator-activated Receptor delta (PPARd), PPARD (gene 5467) (UniProt Q03181); assay: ATG_PPARd_TRANS: Attagene TRANS-FACTORIAL HepG2 Assay for human Peroxisome Proliferator-activated Receptor delta (PPARd) (AID 2283002; active = hit-call score of the fitted dose curve at least 0.9, where 1 is the maximum)
# Sequence of human Peroxisome Proliferator-activated Receptor delta (PPARd), PPARD (gene 5467) (Q03181 whole entry, looked up, the tested form may be a part): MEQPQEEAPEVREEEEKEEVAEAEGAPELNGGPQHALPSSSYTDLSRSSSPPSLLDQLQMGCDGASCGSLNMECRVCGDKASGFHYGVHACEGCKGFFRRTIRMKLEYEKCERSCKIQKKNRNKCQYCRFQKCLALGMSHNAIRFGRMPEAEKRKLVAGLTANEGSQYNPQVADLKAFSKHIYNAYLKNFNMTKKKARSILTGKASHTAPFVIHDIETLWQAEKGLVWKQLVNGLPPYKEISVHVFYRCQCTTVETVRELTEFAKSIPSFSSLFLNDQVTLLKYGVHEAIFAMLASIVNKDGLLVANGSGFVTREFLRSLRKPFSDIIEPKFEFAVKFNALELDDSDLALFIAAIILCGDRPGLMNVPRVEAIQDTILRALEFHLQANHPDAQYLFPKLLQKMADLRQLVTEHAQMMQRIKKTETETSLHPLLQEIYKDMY
# Summary of the method: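 Read-out is induced reporter mRNA, quantified by RT-PCR with fluorescent labelling and capillary electrophoresis after 24 h dosing. Cells are HepG2 transiently carrying multiple GAL4-UAS reporter units driven by exogenous NR-GAL4 chimeras; DMSO serves as baseline.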
# [13] = read-out: Intercellular Adhesion Molecule 1 (ICAM1), ICAM1 (gene 3383); assay: BSK_3C_ICAM1: BioMAP Diversity Plus: 3C Assay for Intercellular Adhesion Molecule 1 (ICAM1) Biomarker Activity (AID 2283003); settings: primary human endothelial cells (HUVEC); actives raise or lower the signal
# Summary of the method: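 Chemicals are dosed onto primary human umbilical vein endothelium (3C system). After 24 h, ICAM-1 is measured by ELISA, and responses are fitted bidirectionally relative to DMSO.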
# [14] = BSK_3C_Proliferation: Cell Proliferation Assessment in the BioMAP Diversity Plus: 3C Assay (AID 2283006); settings: primary human endothelial cells (HUVEC);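 for AC50: potency may reflect either rise or fall in cell number versus DMSO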
# Summary of the method: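 Cells (human umbilical vein endothelial, sub-confluent) receive test chemical; after 48 h they are fixed in 10% trichloroacetic acid, stained with 0.1% SRB and read at 560 nm. Activity is referenced to DMSO, fitting increases and decreases.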
# [15] = molecular target: human Retinoic Acid Receptor gamma (RARg), RARG (gene 5916) (UniProt P13631); assay: ATG_RARg_TRANS: Attagene TRANS-FACTORIAL HepG2 Assay for human Retinoic Acid Receptor gamma (RARg) (AID 2283009; active = hit-call score of the fitted dose curve at least 0.9, where 1 is the maximum)
# Sequence of human Retinoic Acid Receptor gamma (RARg), RARG (gene 5916) (P13631 whole entry, looked up, the tested form may be a part): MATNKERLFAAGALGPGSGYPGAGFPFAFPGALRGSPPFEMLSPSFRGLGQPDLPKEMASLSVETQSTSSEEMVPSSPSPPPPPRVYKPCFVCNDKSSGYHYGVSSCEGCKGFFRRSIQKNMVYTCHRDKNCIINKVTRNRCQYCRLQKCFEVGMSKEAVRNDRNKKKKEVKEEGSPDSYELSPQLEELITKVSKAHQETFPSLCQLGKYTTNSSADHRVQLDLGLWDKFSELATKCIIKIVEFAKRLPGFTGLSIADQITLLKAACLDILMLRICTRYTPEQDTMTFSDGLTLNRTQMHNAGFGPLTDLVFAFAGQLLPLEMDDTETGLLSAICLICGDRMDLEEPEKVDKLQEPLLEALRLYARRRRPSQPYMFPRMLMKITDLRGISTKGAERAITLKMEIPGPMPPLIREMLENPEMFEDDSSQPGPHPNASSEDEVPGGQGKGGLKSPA
# Summary of the method: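 TRANS format measured activity of exogenous NR-GAL4 fusion (RARg) in transfected HepG2 liver cells after 24 h dosing. Induced reporter RNA was detected by RT-PCR/capillary electrophoresis fluorescence, analysed in the positive direction against DMSO.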
# [16] = molecular target: human RAR-related Orphan Receptor gamma (RORg), RORC (gene 6097) (UniProt P51449); assay: ATG_RORg_TRANS: Attagene TRANS-FACTORIAL HepG2 Assay for human RAR-related Orphan Receptor gamma (RORg) (AID 2283011; active = hit-call score of the fitted dose curve at least 0.9, where 1 is the maximum)
# Sequence of human RAR-related Orphan Receptor gamma (RORg), RORC (gene 6097) (P51449 whole entry, looked up, the tested form may be a part): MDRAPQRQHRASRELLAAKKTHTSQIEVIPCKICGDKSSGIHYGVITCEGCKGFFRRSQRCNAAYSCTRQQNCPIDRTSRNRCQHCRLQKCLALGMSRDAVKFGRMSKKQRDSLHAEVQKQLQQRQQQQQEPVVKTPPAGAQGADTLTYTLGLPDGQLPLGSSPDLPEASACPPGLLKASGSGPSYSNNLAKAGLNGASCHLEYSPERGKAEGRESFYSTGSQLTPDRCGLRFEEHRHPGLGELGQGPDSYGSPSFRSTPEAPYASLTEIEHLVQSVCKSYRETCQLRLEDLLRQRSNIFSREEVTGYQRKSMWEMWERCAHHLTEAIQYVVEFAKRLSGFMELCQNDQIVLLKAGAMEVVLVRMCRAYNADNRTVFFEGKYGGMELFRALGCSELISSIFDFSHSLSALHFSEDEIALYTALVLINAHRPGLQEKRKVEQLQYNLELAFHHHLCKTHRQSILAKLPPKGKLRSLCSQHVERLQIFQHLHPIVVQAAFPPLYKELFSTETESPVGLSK
# Summary of the method: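 Readout: reporter transcript induction (RT-PCR, fluorescent primer extension, capillary electrophoresis) after 24 h compound exposure of transiently transfected HepG2 cells carrying a RORg-Gal4 chimera and GAL4-UAS reporters; DMSO served as baseline, with increasing signal fitted.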
# [17] = molecular target: Peroxisome proliferator-activated receptor gamma (Homo sapiens) (UniProt P37231); assay: ATG_PPARg_TRANS: Attagene TRANS-FACTORIAL HepG2 Assay for human Peroxisome Proliferator-activated Receptor-gamma (PPARg) (AID 2283007; active = hit-call score of the fitted dose curve at least 0.9, where 1 is the maximum)
# Sequence of Peroxisome proliferator-activated receptor gamma (Homo sapiens) (P37231 whole entry, looked up): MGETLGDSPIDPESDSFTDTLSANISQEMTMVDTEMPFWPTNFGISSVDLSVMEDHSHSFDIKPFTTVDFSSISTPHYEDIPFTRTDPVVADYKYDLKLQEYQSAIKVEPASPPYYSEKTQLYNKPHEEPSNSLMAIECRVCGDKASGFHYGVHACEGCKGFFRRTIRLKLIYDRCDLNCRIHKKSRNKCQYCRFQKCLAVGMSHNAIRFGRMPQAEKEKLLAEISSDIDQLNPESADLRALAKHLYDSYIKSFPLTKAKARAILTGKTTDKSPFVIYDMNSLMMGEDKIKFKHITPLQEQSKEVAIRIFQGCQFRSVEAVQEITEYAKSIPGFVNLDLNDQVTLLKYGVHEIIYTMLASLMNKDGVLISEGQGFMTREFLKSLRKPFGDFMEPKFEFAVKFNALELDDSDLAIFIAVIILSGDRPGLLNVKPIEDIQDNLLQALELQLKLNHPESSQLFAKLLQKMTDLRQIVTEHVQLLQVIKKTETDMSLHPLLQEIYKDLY
# Summary of the method: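 Multiplexed reporter transcription units in HepG2, 24 h dosing, reporter transcripts quantified by fluorescent RT-PCR and capillary electrophoresis. Increase over DMSO scored.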
# [18] = molecular target: Nuclear receptor subfamily 1 group I member 2 (Homo sapiens) (UniProt O75469); assay: ATG_PXR_TRANS: Attagene TRANS-FACTORIAL HepG2 Assay for human Pregnane X Receptor (PXR) (AID 2283008; active = hit-call score of the fitted dose curve at least 0.9, where 1 is the maximum)
# Sequence of Nuclear receptor subfamily 1 group I member 2 (Homo sapiens) (O75469 whole entry, looked up, the tested form may be a part): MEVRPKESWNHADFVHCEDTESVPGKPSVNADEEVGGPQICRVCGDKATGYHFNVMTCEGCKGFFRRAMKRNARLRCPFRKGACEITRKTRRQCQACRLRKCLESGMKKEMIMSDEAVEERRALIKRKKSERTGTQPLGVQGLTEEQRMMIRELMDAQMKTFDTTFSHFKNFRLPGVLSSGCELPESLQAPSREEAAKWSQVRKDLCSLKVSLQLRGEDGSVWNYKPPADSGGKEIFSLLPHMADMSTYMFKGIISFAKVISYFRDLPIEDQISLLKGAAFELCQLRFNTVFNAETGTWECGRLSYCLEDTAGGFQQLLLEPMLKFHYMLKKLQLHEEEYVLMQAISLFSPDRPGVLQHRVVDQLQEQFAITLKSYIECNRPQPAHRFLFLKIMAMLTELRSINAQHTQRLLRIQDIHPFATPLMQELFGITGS
# Summary of the method: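 HepG2 transfected (FuGene 6) with GAL4-UAS reporter units + PXR-Gal4 chimera; dosed 24 h. Total RNA → oligo(dT) RT → PCR → 6-FAM primer extension → HpaI cut → CE. Gain-of-signal vs DMSO.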
smiles,measurement,setting,value
O=C(O)CN(CC(=O)O)CC(=O)O,outcome,[1],inactive
same,outcome,[2],inactive
same,outcome,[3],inactive
same,outcome,[4],inactive
same,outcome,[5],inactive
same,outcome,[6],inactive
same,outcome,[7],inactive
same,outcome,[8],inactive
same,outcome,[9],inactive
same,outcome,[10],inactive
same,outcome,[11],inactive
same,outcome,[12],inactive
same,outcome,[13],inactive
same,outcome,[14],inactive
same,outcome,[15],inactive
same,outcome,[16],inactive
CO[C@@H]1COCC[C@@H]1N[C@@H]1CC[C@@](C(=O)N2CCc3ncc(C(F)(F)F)cc3C2)(C(C)C)C1,outcome,[1],inactive
same,outcome,[2],inactive
same,outcome,[3],inactive
same,outcome,[4],inactive
same,outcome,[5],inactive
same,outcome,[6],inactive
same,outcome,[7],inactive
same,outcome,[8],inactive
same,outcome,[9],inactive
same,outcome,[10],inactive
same,outcome,[12],inactive
same,outcome,[13],inactive
same,outcome,[14],inactive
same,outcome,[17],inactive
same,outcome,[18],inactive
same,outcome,[16],inactive
C=CCc1ccc(OC)c(OC)c1,outcome,[1],inactive
same,outcome,[2],inactive
same,outcome,[3],inactive
same,outcome,[4],inactive
same,outcome,[5],inactive
same,outcome,[6],inactive
same,outcome,[7],inactive
same,outcome,[8],inactive
same,outcome,[9],inactive
same,outcome,[10],inactive
same,outcome,[11],inactive
same,outcome,[13],inactive
same,outcome,[14],inactive
same,outcome,[17],inactive
same,AC50,[18],28.8 µM (active)
same,outcome,[16],inactive
CC1=C(C)S(=O)(=O)CCS1(=O)=O,outcome,[1],inactive
same,outcome,[2],inactive
same,outcome,[3],inactive
same,AC50,[4],17.8 µM (active)
same,outcome,[5],inactive
same,AC50,[6],130 µM (active)
same,outcome,[7],inactive
same,outcome,[8],inactive
same,outcome,[9],inactive
same,outcome,[10],inactive
same,outcome,[11],inactive
same,outcome,[13],inactive
same,outcome,[14],inactive
same,AC50,[17],77.8 µM (active)
same,outcome,[18],inactive
same,outcome,[16],inactive
CCC(C)N(C)C(=O)c1cc2ccccc2c(-c2ccccc2Cl)n1 (centres undefined),outcome,[1],inactive
same,outcome,[2],inactive
same,outcome,[3],inactive
same,AC50,[4],16.8 µM (active)
same,AC50,[5],37 µM (active)
same,AC50,[6],27.3 µM (active)
same,outcome,[7],inactive
same,outcome,[8],inactive
same,outcome,[9],inactive
same,outcome,[10],inactive
same,outcome,[12],inactive
same,outcome,[13],inactive
same,AC50,[14],8.77 µM (active)
same,outcome,[17],inactive
same,outcome,[18],inactive
same,outcome,[16],inactive
COC(=O)CCC(=O)OC,outcome,[1],inactive
same,outcome,[2],inactive
same,outcome,[3],inactive
same,outcome,[4],inactive
same,outcome,[5],inactive
same,outcome,[6],inactive
same,outcome,[7],inactive
same,outcome,[8],inactive
same,outcome,[9],inactive
same,outcome,[10],inactive
same,outcome,[13],inactive
same,outcome,[14],inactive
same,outcome,[18],inactive
O=C(O)c1[nH]n(-c2ccc(S(=O)(=O)O)cc2)c(=O)c1N=Nc1ccc(S(=O)(=O)O)cc1,outcome,[1],inactive
same,outcome,[3],inactive
same,outcome,[4],inactive
same,outcome,[5],inactive
same,outcome,[6],inactive
same,outcome,[7],inactive
same,outcome,[8],inactive
same,outcome,[9],inactive
same,outcome,[10],inactive
same,outcome,[11],inactive
same,outcome,[12],inactive
same,outcome,[13],inactive
same,outcome,[14],inactive
CCCC[C@H]1CN(CC2CCOCC2)C(=O)OC12CCN(C1(C)CCN(C(=O)c3c(C)ncnc3C)CC1)CC2,outcome,[1],inactive
same,outcome,[2],inactive
same,outcome,[4],inactive
same,outcome,[5],inactive
same,outcome,[6],inactive
same,outcome,[7],inactive
same,outcome,[8],inactive
same,outcome,[9],inactive
same,outcome,[10],inactive
same,outcome,[11],inactive
same,outcome,[13],inactive
same,outcome,[14],inactive
same,outcome,[18],inactive
